Source: PubChem
This is a sample that favours compounds with a hit; in the whole collection about 2.1% have one here.
IL1B NFkB pot – enhances IL-1B driven NFkB nuclear translocation. HUVEC IL-1B NFkB p65 nuclear translocation imaging. activation, % at 2 µM. 94,000 tested, 0.3% active. AID 819;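 active = activation above 40%, about the mean plus 3 SD, also judged a hit on visual image review; inconclusive = activation above 40% but not a hit on visual review; inactive = activation not above 40% and no visual hit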;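 note: percent activation is computed from the nuclear over cytoplasmic p65 intensity ratio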
NFkB transloc inh – blocks IL-1B driven NFkB nuclear translocation in HUVEC cells; AID 796; 94,000 tested, 0.43% active; HUVEC IL-1B NFkB p65 nuclear translocation imaging; inhibition, % at 2 µM;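 active = inhibition above about 30% together with a positive call from visual inspection of the well image, limit read from the data; inconclusive = inhibition above a set limit but visual check negative; inactive = inhibition not above a set limit, visual check negative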;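 note: nuclear over cytoplasmic p65 intensity ratio measured by imaging; 0% = IL-1B stimulated DMSO wells and 100% = unstimulated DMSO wells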
TNAP act DEA – human TNAP activation, intermediate phosphate acceptor. purified TNAP, CDP-star luminescence, 100 mM DEA, 30 min; hits give high values; scale: 0 levamisole-inhibited, 1 vehicle-only enzyme. activation factor at 20 µM. 64,000 tested, under 10 active;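 active = activation factor of at least 2 at 20 µM, relative to controls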
HUVEC tox IL1B – HUVEC cytotoxicity counter-screen, IL-1B stimulated; HUVEC cell count loss, Hoechst imaging; 94,000 tested, 0.41% active; cell count reduction, % at 2 µM;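 active = cell count reduction more than 3 SD above the screen-wide mean, cut at about 70% in these data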;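 note: normalized per plate to untreated control cells as the no-loss baseline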
PLAP activator – activates human placental alkaline phosphatase; purified PLAP enzyme, luminescent substrate read-out; hits give high values; activation fold at 20 µM; P05187; 96,000 tested, 1.2% active; in the data active = activation fold above about 2
Target sequence (P05187 whole entry, looked up): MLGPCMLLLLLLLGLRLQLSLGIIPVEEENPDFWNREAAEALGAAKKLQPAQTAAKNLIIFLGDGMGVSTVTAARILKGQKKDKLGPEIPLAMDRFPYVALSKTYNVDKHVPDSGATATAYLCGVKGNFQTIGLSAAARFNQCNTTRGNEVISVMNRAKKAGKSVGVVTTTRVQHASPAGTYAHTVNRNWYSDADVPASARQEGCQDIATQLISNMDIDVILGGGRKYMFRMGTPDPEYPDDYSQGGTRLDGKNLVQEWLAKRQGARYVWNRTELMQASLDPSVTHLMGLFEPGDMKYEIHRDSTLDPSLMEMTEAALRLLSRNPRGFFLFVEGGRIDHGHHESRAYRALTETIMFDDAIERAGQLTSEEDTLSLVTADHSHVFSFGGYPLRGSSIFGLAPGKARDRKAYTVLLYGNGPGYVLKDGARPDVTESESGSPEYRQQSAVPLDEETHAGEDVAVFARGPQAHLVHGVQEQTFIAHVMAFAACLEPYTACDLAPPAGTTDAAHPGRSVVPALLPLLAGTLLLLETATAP
Active calls of the source: *.

How did O=C(Nc1ccc2nc(-c3ccc4nc[nH]c4c3)[nH]c2c1)c1cccs1 do in these assays?
IL1B NFkB pot: 0.5; NFkB transloc inh: -0.5; HUVEC tox IL1B: -18.5; PLAP activator: 2.1*

How did Cc1nc(SCc2ccccc2C)n[nH]1 do in these assays?
IL1B NFkB pot: -3.5; NFkB transloc inh: 3.5; TNAP act DEA: 0.9; HUVEC tox IL1B: 7.4; PLAP activator: 2*

Results for O=c1[nH]c2ccc(S(=O)(=O)N3CCCCC3)cc2[nH]c1=O ?
IL1B NFkB pot: 11.4; NFkB transloc inh: -11.4; HUVEC tox IL1B: -26.3

How did O=C(COc1cccc2ccccc12)NNC(=O)Nc1ccccc1 do in these assays?
IL1B NFkB pot: -0.8; NFkB transloc inh: 0.8; HUVEC tox IL1B: 2.6; PLAP activator: 1.3

How did COC(=O)c1cc2c(cc1NC(=O)CSCCc1ccccn1)OCO2 do in these assays?
TNAP act DEA: 0.9; PLAP activator: 1

What do the screens show for `CC(C)(C)c1cc(NC(=O)COc2ccc(Br)cc2)n(-c2ccccc2)n1`?
IL1B NFkB pot: 6.7; NFkB transloc inh: -6.7; HUVEC tox IL1B: -13.5; PLAP activator: 0.9

What do the screens show for `COc1ccc(CCNC(=O)C2CCN(Cc3nc(-c4cccc(Cl)c4)oc3C)CC2)cc1OC`?
TNAP act DEA: 1.1; PLAP activator: 2.2*

Results for O=C(CSc1ncn[nH]1)N(C1CCCCC1)C1CCCCC1 ?
IL1B NFkB pot: 21.2; NFkB transloc inh: -21.2; HUVEC tox IL1B: -0.6; PLAP activator: 2*

What do the screens show for `NC(=O)C1(N2CCCCC2)CCN(C2CC(=O)N(Cc3cccs3)C2=O)CC1` (configuration not stated)?
IL1B NFkB pot: -32.2; NFkB transloc inh: 32.2*; TNAP act DEA: 1; HUVEC tox IL1B: 8.6; PLAP activator: 0.8

How did CCOC(=O)c1c(NC(=O)COC)sc(C(C)=O)c1C do in these assays?
IL1B NFkB pot: 0.1; NFkB transloc inh: -0.1; TNAP act DEA: 0.9; HUVEC tox IL1B: -22.6; PLAP activator: 0.7

How did CCOc1ccccc1NC(=O)NC1(C(=O)N2CCN3CCCC3C2)CCCCC1 (configuration not stated) do in these assays?
IL1B NFkB pot: 35.7; NFkB transloc inh: -35.7; TNAP act DEA: 0.9; HUVEC tox IL1B: -14.6; PLAP activator: 2.1*

What do the screens show for `CCC(C)c1ccc(Nc2ncccc2C#N)cc1` (configuration not stated)?
PLAP activator: 1.1

How did CCc1ccc(Nc2ncccc2C#N)cc1 do in these assays?
IL1B NFkB pot: 84.5*; NFkB transloc inh: -84.5; HUVEC tox IL1B: -4.0; PLAP activator: 0.9

How did O=C(OCc1ccc(F)cc1)c1ccc2c(c1)-c1ccccc1C2=O do in these assays?
IL1B NFkB pot: 2.9; NFkB transloc inh: -2.9; HUVEC tox IL1B: 6.6; PLAP activator: 1

Results for COc1ccc(C2=NOC(C(=O)NCCN3CCOCC3)C2)cc1 (configuration not stated) ?
IL1B NFkB pot: 0.7; NFkB transloc inh: -0.7; TNAP act DEA: 0.9; HUVEC tox IL1B: -12.7; PLAP activator: 1.2

What do the screens show for `COc1ccc2[nH]c(=O)c(CN(C(=O)c3cccnc3)c3ccccc3)cc2c1`?
IL1B NFkB pot: 66.9*; NFkB transloc inh: -66.9; HUVEC tox IL1B: -4.3; PLAP activator: 1

How did COc1ccc(-c2cc(=O)[nH][nH]2)cc1OC do in these assays?
IL1B NFkB pot: 8.0; NFkB transloc inh: -8.0; HUVEC tox IL1B: -6.4; PLAP activator: 2.2*

How did O=C(Cn1cnc2c(nnn2Cc2ccc(F)cc2)c1=O)NCC1CCCO1 (configuration not stated) do in these assays?
IL1B NFkB pot: 7.1; NFkB transloc inh: -7.1; HUVEC tox IL1B: -22.4

Results for COC1(c2cc(-c3ccccc3)nc(N)n2)CCCCC1 ?
IL1B NFkB pot: 0.9; NFkB transloc inh: -0.9; TNAP act DEA: 1; HUVEC tox IL1B: 6.5; PLAP activator: 1

What do the screens show for `O=C(NCc1ccccc1)c1cc(-c2cccs2)on1`?
IL1B NFkB pot: 19.8; NFkB transloc inh: -19.8; TNAP act DEA: 1; HUVEC tox IL1B: -51.0; PLAP activator: 1.2

What do the screens show for `Cc1cc(C)n(C(C[N+](=O)[O-])c2ccc(Cl)cc2)n1` (configuration not stated)?
IL1B NFkB pot: 10.8; NFkB transloc inh: -10.8; HUVEC tox IL1B: -30.1; PLAP activator: 1.5

How did COc1ccc(-c2nc(=S)[nH][nH]2)cc1 do in these assays?
IL1B NFkB pot: -3.8; NFkB transloc inh: 3.8; TNAP act DEA: 0.8; HUVEC tox IL1B: -2.9; PLAP activator: 2*

Results for COc1ccc(N2C(=O)C3CCCN3C2c2ccccc2F)cc1 (configuration not stated) ?
IL1B NFkB pot: 51.0*; NFkB transloc inh: -51.0; TNAP act DEA: 0.9; HUVEC tox IL1B: -0.3; PLAP activator: 1.4

Results for CCc1nc(SCC(=O)c2cc(C)ccc2C)n[nH]1 ?
IL1B NFkB pot: -2.7; NFkB transloc inh: 2.7; TNAP act DEA: 1; HUVEC tox IL1B: 9.8; PLAP activator: 2.3*

Results for CCCc1nc2ccccc2c(=O)n1/N=C/c1c(C)[nH]n(-c2ccc(C)cc2)c1=O ?
IL1B NFkB pot: -8.5; NFkB transloc inh: 8.5; TNAP act DEA: 0.9; HUVEC tox IL1B: 18.1; PLAP activator: 2.1*

Results for CCOc1ccc(NC(=O)c2cccc(OC(=S)N3CCC(C)CC3)c2)cc1 ?
IL1B NFkB pot: 5.1; NFkB transloc inh: -5.1; HUVEC tox IL1B: -10.8; PLAP activator: 1.1

What do the screens show for `Cc1ccccc1Cn1nc(C)c(NC(=O)c2cc3n(n2)C(C(F)F)CC(C(F)F)N3)c1C` (configuration not stated)?
IL1B NFkB pot: -96.4; NFkB transloc inh: 96.4*; TNAP act DEA: 0.9; HUVEC tox IL1B: 77.8*; PLAP activator: 1.3

Results for CCOC(=O)c1cc2c(=O)n3ccccc3nc2n(CCOC)c1=NC(=O)c1ccncc1 ?
IL1B NFkB pot: 5.8; NFkB transloc inh: -5.8; TNAP act DEA: 1; HUVEC tox IL1B: 10.2; PLAP activator: 1.2

What do the screens show for `O=C(COc1cccc2ccccc12)NNC(=O)[C@@H]1CCCC[C@@H]1C(=O)O`?
IL1B NFkB pot: 8.6; NFkB transloc inh: -8.6; HUVEC tox IL1B: 8.7; PLAP activator: 2*

What do the screens show for `O=C(NNC(=S)Nc1ccccc1)c1ccncc1`?
IL1B NFkB pot: 19.9; NFkB transloc inh: -19.9; HUVEC tox IL1B: -37.1; PLAP activator: 2*

How did Cc1ccccc1CSc1nsc(N)n1 do in these assays?
IL1B NFkB pot: -12.2; NFkB transloc inh: 12.2; HUVEC tox IL1B: -20.8; PLAP activator: 1.1

Results for COc1cc(C(=O)Nc2cc(-c3ccccc3)[nH]n2)cc(OC)c1OC ?
TNAP act DEA: 0.4; PLAP activator: 2.3*

How did COc1ccccc1-c1cc2nc(C)c(CCC(=O)NC(C)CCc3ccco3)c(C)n2n1 (configuration not stated) do in these assays?
IL1B NFkB pot: 4.4; NFkB transloc inh: -4.4; HUVEC tox IL1B: 6.4; PLAP activator: 1.6
